Measured values published in PubChem BioAssay (NCI).
“And” between values parts separate entries of the source, which are not always exact repeats. Equal values may be shown once. About 83,000 compounds went through this panel and 20% of them were active in at least one assay; those are over-represented in the sample as a whole.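 Percent growth is the endpoint: 0 to 100 indicates growth inhibition (40 means 60% inhibition), 0 means no net growth, and negative values indicate cell death.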 The source made the active and inactive calls. How the source made its calls: active means growth percent below 10; inactive means the rest.

Assays:
Experiment in all cases: NCI-60 one-dose screen, 48 h (100 = growth as untreated, 0 = no growth, -100 = all killed)
Conditions in all cases: 10 µM unless noted
NCI-H23 lung = tested on: NCI-H23 lung
NCI-H226 lung = tested on: NCI-H226 lung
NCI-H322M lung = tested on: NCI-H322M lung
NCI-H460 lung = tested on: NCI-H460 lung
A549/ATCC NSCLC = tested on: A549/ATCC NSCLC
786-0 renal = tested on: 786-0 renal
COLO 205 colon = tested on: COLO 205 colon
HOP-62 NSCLC = tested on: HOP-62 NSCLC
HOP-92 NSCLC = tested on: HOP-92 NSCLC
NCI-H522 lung = tested on: NCI-H522 lung

Row | SMILES | growth (NCI-H23 lung) | growth (NCI-H226 lung) | growth (NCI-H322M lung) | growth (NCI-H460 lung) | growth (A549/ATCC NSCLC) | growth (786-0 renal) | growth (COLO 205 colon) | growth (HOP-62 NSCLC) | growth (HOP-92 NSCLC) | growth (NCI-H522 lung)
1 | O=[N+]([O-])c1ccc(CI)cc1 | 101% (inactive) | 94.6% (inactive) | 106% (inactive) | 101% (inactive) | 101% (inactive) | 94% (inactive) | 88.8% (inactive) |  |  | 
2 | C/C(=N/OC(=O)N(C)C)c1ccc(Cl)c(Cl)c1 | 98.2% (inactive) | 102% (inactive) |  | 107% (inactive) | 82.7% (inactive) | 103% (inactive) | 111% (inactive) | 107% (inactive) | 102% (inactive) | 102% (inactive)
3 | CCCC1CCCCC12C(=O)NC(=O)NC2=O (configuration not stated) | 97.2% (inactive) and 101% (inactive) | 91.1% (inactive) |  | 101% (inactive) and 109% (inactive) | 104% (inactive) and 98.2% (inactive) | 102% (inactive) and 96.6% (inactive) | 104% (inactive) and 110% (inactive) | 107% (inactive) | 103% (inactive) | 95.5% (inactive) and 89.7% (inactive)
4 | O=C(O)CNCP(=O)(O)O | 107% (inactive) | 103% (inactive) | 106% (inactive) | 119% (inactive) | 102% (inactive) | 106% (inactive) | 119% (inactive) | 109% (inactive) |  | 98.2% (inactive)
5 | CCCCOC(N)=O | 100% (inactive) | 103% (inactive) | 102% (inactive) | 106% (inactive) | 109% (inactive) | 104% (inactive) | 108% (inactive) | 105% (inactive) |  | 106% (inactive)
6 | Nc1ccc(P(=O)(O)O)cc1 | 101% (inactive) and 96.7% (inactive) | 102% (inactive) and 100% (inactive) | 104% (inactive) and 99.3% (inactive) | 113% (inactive) and 103% (inactive) | 102% (inactive) and 94.4% (inactive) | 113% (inactive) and 91.2% (inactive) | 111% (inactive) and 105% (inactive) |  | 95.3% (inactive) and 90.3% (inactive) | 111% (inactive) and 88.8% (inactive)
7 | O=C(NC(Cl)=C(Cl)Cl)P(=O)(c1ccccc1)c1ccccc1 | 105% (inactive) | 101% (inactive) |  | 114% (inactive) | 101% (inactive) | 101% (inactive) | 118% (inactive) | 104% (inactive) | 97.4% (inactive) | 99.4% (inactive)
8 | Nc1nc(=S)nc(N)[nH]1 | 89.5% (inactive) | 96.9% (inactive) | 102% (inactive) | 111% (inactive) |  | 88.6% (inactive) |  | 89% (inactive) |  | 75.5% (inactive)
9 | O=C(O)C(Br)CBr (configuration not stated) | 99.2% (inactive) | 103% (inactive) | 92.5% (inactive) | 102% (inactive) | 97.6% (inactive) | 96.4% (inactive) | 111% (inactive) | 101% (inactive) |  | 75.9% (inactive)
10 | Cc1c2ccncc2c(C)c2c1[nH]c1ccccc12 | -79.5% (active) | -0.884% (active) | -83.3% (active) | -69.2% (active) | -65.4% (active) | -95.9% (active) | -87.1% (active) |  |  | -50.6% (active)
11 | CCC(Br)(CC)C(=O)NC(N)=O | 108% (inactive) | 96.4% (inactive) | 106% (inactive) | 103% (inactive) | 104% (inactive) | 107% (inactive) | 108% (inactive) |  | 103% (inactive) | 105% (inactive)
12 | O=c1c2ccccc2nc(-c2ccccc2Cl)n1-c1nnc(C(F)(F)F)s1 | -0.336% (active) | 42.9% (inactive) | 17.6% (inactive) | 24.7% (inactive) | 37.3% (inactive) | 22.4% (inactive) | 43.6% (inactive) | 58.7% (inactive) |  | -23.4% (active)
13 | CC1(C)C=Cc2c(ccc3c2[N+]([O-])=C2C3=C[C@@]34NC(=O)[C@]5(CCCN5C3=O)C[C@@H]4C2(C)C)O1 | 63.2% (inactive) | 84.5% (inactive) |  | 26.9% (inactive) | 54.7% (inactive) | 42.1% (inactive) | 35.2% (inactive) | 54.5% (inactive) | 73.4% (inactive) | 25.6% (inactive)
14 | CN1CCc2cc3c(cc2C1O)OCO3 (configuration not stated) | 109% (inactive) | 36% (inactive) and 105% (inactive) | 127% (inactive) and 98.7% (inactive) | -48.6% (active) and 107% (inactive) | 96.2% (inactive) and 106% (inactive) | 100% (inactive) and 91.9% (inactive) | 92.9% (inactive) and 111% (inactive) | 103% (inactive) and 99.1% (inactive) |  | -63.4% (active) and 109% (inactive)
15 | O=C(O)c1cc([N+](=O)[O-])cc([N+](=O)[O-])c1 | 107% (inactive) | 97% (inactive) |  | 106% (inactive) | 79.6% (inactive) | 97.9% (inactive) | 118% (inactive) | 85.6% (inactive) | 88.2% (inactive) | 67.9% (inactive)
16 | CC(=O)c1cccc(S(=O)(=O)F)c1 | 100% (inactive) | 97.2% (inactive) | 95.6% (inactive) | 109% (inactive) | 98.6% (inactive) | 98.4% (inactive) | 114% (inactive) | 98.4% (inactive) |  | 89.8% (inactive)
17 | Cc1ccc(C(=O)O[C@H](C(=O)O)[C@H](OC(=O)c2ccc(C)cc2)C(=O)O)cc1 | 102% (inactive) | 104% (inactive) | 104% (inactive) | 115% (inactive) | 103% (inactive) | 101% (inactive) | 108% (inactive) | 110% (inactive) |  | 119% (inactive)
18 | O=C1c2ccccc2C(=O)N1N1CC1c1ccccc1 (configuration not stated) | 96.3% (inactive) | 102% (inactive) | 92.5% (inactive) | 111% (inactive) | 98.8% (inactive) | 98.9% (inactive) | 101% (inactive) | 111% (inactive) |  | 85.9% (inactive)
19 | O=C(O)C1C(C(=O)O)C2(Cl)C(Cl)=C(Cl)C1(Cl)C2(Cl)Cl (configuration not stated) | 96.8% (inactive) and 100% (inactive) | 98.5% (inactive) and 114% (inactive) |  | 101% (inactive) and 111% (inactive) | 104% (inactive) and 95.8% (inactive) | 111% (inactive) and 99.2% (inactive) | 101% (inactive) and 119% (inactive) | 99.6% (inactive) and 111% (inactive) | 94.3% (inactive) and 94.8% (inactive) | 97.2% (inactive) and 123% (inactive)
20 | CC1=C2[C@H]3OC(=O)[C@@H](C)[C@@H]3CC[C@@]2(C)C=CC1=O | 54.5% (inactive) | 92% (inactive) | 85.8% (inactive) | 116% (inactive) |  | 106% (inactive) | 96.7% (inactive) | 111% (inactive) |  | 123% (inactive)
21 | O=[N+]([O-])c1ccc(P(=O)(O)O)cc1 | 105% (inactive) | 97.6% (inactive) | 101% (inactive) | 103% (inactive) | 103% (inactive) | 96% (inactive) | 103% (inactive) |  | 85% (inactive) | 92.3% (inactive)
22 | O=[N+]([O-])c1ccc2scc3c4ccccc4nc-3c2c1 | 30.7% (inactive) | -32.4% (active) |  | 42.7% (inactive) | 18.9% (inactive) | -82.9% (active) | -55.6% (active) | 2.95% (active) | -61.8% (active) | -88.8% (active)
